# Source: the supplement of paper PMC8728848
# The full list was thinned out, with the strongest signals kept by preference.
# B1: L-Selectin (Mus musculus), P18337 (protein)
# chain: MVFPWRCEGTYWGSRNILKLWVWTLLCCDFLIHHGTHCWTYHYSEKPMNWENARKFCKQNYTDLVAIQNKREIEYLENTLPKSPYYYWIGIRKIGKMWTWVGTNKTLTKEAENWGAGEPNNKKSKEDCVEIYIKRERDSGKWNDDACHKRKAALCYTASCQPGSCNGRGECVETINNHTCICDAGYYGPQCQYVVQCEPLEAPELGTMDCIHPLGNFSFQSKCAFNCSEGRELLGTAETQCGASGNWSSPEPICQVVQCEPLEAPELGTMDCIHPLGNFSFQSKCAFNCSEGRELLGTAETQCGASGNWSSPEPICQETNRSFSKIKEGDYNPLFIPVAVMVTAFSGLAFLIWLARRLKKGKKSQERMDDPY
# B2: rAAL-2 (Agrocybe aegerita) (protein)
# chain: MTSNVITQDLPIPVASRGFADIVGFGLDGVVIGRNAVNLQPFLAVKNFAQNAGGWLTTKHVRLIADTTGTGKGDIVGFGNAGVYVSVNNGKNTFADPPKMVIANFGYDAGGWRVEKHLRYLADIRKIGRADIIGFGEKGVLVSRNNGGLNFGPATLVLKDFGYDAGGWRLDRHLRFLADVTGNGHLDIVGFGDKHVFISRNNGDGTFAPAKSVIDNFCIDAGGWKIGDHPRFVADLTGDGTADIIGCGKAGCWVALNNGGGVFGQVKLVINDFGTDKGWQAAKHPRFIADLTGNGRGDVVGFGNAGVYVALNNGDGTFQSAKLVLKDFGVQQGWTVSKHRRFVVDLTGDGCADIIGFGEKETLVSYNDGKGNFGPVKALTNDFSFSGGKWAPETTVCWMANLDSSRH
# Tests used:
# Test in all cases: glycan array binding signal (z-score within array); higher = stronger binding
# Conditions in all cases: glycan notation: IUPAC condensed, linker removed
# [1] = molecular target: Fuc(a1-2)Gal(b1-4)GlcNAc(b1-3)Gal(b1-4)GlcNAc(b1-3)Gal(b1-4)GlcNAc
# Summary of the method: (§1)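 The binding signal is a Z-score computed within each array and averaged over linkers. Arrays of the same protein sequence at different concentrations or buffers were also averaged together. Data originate from 3228 arrays in the Consortium for Functional Glycomics database, kept only where the protein sequence was available.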
# [2] = molecular target: Fuc(a1-2)Gal6S(b1-4)GlcNAc
# Summary of the method: as §1
# [3] = molecular target: Fuc(a1-3)[Gal3S(b1-4)]Glc6S
# Summary of the method: as §1
# [4] = molecular target: Fuc(a1-3)[Gal3S(b1-4)]GlcNAc6S
# Summary of the method: as §1
# [5] = molecular target: Fuc(a1-3)[GalNAc(b1-4)]GlcNAc
# Summary of the method: as §1
# [6] = molecular target: Gal(b1-4)GlcNAc(b1-3)[Gal(b1-4)GlcNAc(b1-6)]GalNAc
# Summary of the method: as §1
# [7] = molecular target: Gal3S(b1-3)[Fuc(a1-4)]GlcNAc
# Summary of the method: as §1
# Gal3S(b1-4)Glc = molecular target: Gal3S(b1-4)Glc
# Summary of the method: as §1
# Gal3S6S(b1-4)GlcNAc6S = molecular target: Gal3S6S(b1-4)GlcNAc6S
# Summary of the method: as §1
# GalNAc(b1-3)Gal = molecular target: GalNAc(b1-3)Gal
# Summary of the method: as §1
# [8] = molecular target: GlcNAc(b1-4)Gal(b1-4)GlcNAc
# Summary of the method: as §1
# [9] = molecular target: Neu5Ac(a2-3)Gal(b1-4)[Fuc(a1-3)]GlcNAc6S
# Summary of the method: as §1
# [10] = molecular target: Neu5Ac(a2-3)[GalNAc(b1-4)]Gal(b1-4)GlcNAc
# Summary of the method: as §1
# Neu5Ac(a2-6)Gal(b1-4)Glc = molecular target: Neu5Ac(a2-6)Gal(b1-4)Glc
# Summary of the method: as §1
# [11] = molecular target: Neu5Ac(a2-6)Gal(b1-4)GlcNAc(b1-3)Gal(b1-4)[Fuc(a1-3)]GlcNAc(b1-3)Gal(b1-4)[Fuc(a1-3)]GlcNAc
# Summary of the method: as §1
# [12] = molecular target: Neu5Ac(a2-8)Neu5Ac(a2-8)Neu5Ac
# Summary of the method: as §1
# [13] = molecular target: Neu5Ac(a2-8)Neu5Ac(a2-8)Neu5Ac(a2-3)[GalNAc(b1-4)]Gal(b1-4)Glc
# Summary of the method: as §1
# Neu5Ac(b2-6)GalNAc = molecular target: Neu5Ac(b2-6)GalNAc
# Summary of the method: as §1
# [14] = molecular target: GlcNAc(b1-3)Gal(b1-4)GlcNAc(b1-3)Gal(b1-4)GlcNAc(b1-3)Gal(b1-4)GlcNAc(b1-3)Gal(b1-4)GlcNAc(b1-2)Man(a1-3)[GlcNAc(b1-3)Gal(b1-4)GlcNAc(b1-3)Gal(b1-4)GlcNAc(b1-3)Gal(b1-4)GlcNAc(b1-3)Gal(b1-4)GlcNAc(b1-2)Man(a1-6)]Man(b1-4)GlcNAc(b1-4)GlcNAc
# Summary of the method: as §1
# [15] = molecular target: GlcNAc(b1-3)Gal(b1-4)GlcNAc(b1-3)Gal(b1-4)GlcNAc(b1-3)Gal(b1-4)GlcNAc(b1-3)Gal(b1-4)GlcNAc(b1-2)Man(a1-3)[GlcNAc(b1-3)Gal(b1-4)GlcNAc(b1-3)Gal(b1-4)GlcNAc(b1-3)Gal(b1-4)GlcNAc(b1-3)Gal(b1-4)GlcNAc(b1-2)Man(a1-6)]Man(b1-4)GlcNAc(b1-4)[Fuc(a1-6)]GlcNAc
# Summary of the method: as §1
# GlcNAc(b1-3)GalNAc = molecular target: GlcNAc(b1-3)GalNAc
# Summary of the method: as §1
# [16] = molecular target: GlcNAc(b1-3)[GlcNAc(b1-4)][GlcNAc(b1-6)]GlcNAc
# Summary of the method: as §1
# GlcNAc3Prop(b1-4)GlcNAc = molecular target: GlcNAc3Prop(b1-4)GlcNAc
# Summary of the method: as §1
# [17] = molecular target: Neu5Ac(a2-3)Gal(b1-3)GalNAc(b1-3)Gal(a1-4)Gal(b1-4)Glc
# Summary of the method: as §1
# [18] = molecular target: Neu5Ac(a2-3)Gal(b1-3)GalNAc(b1-4)[Neu5Ac(a2-8)Neu5Ac(a2-3)]Gal(b1-4)Glc
# Summary of the method: as §1
# [19] = molecular target: Neu5Ac(a2-3)Gal(b1-3)[Fuc(a1-4)]GlcNAc
# Summary of the method: as §1
# Neu5Ac(a2-3)Gal(b1-4)Glc = molecular target: Neu5Ac(a2-3)Gal(b1-4)Glc
# Summary of the method: as §1
# [20] = molecular target: Neu5Ac(a2-3)Gal(b1-4)GlcNAc
# Summary of the method: as §1
# [21] = molecular target: Neu5Ac(a2-3)Gal(b1-4)GlcNAc(b1-2)Man(a1-3)[GlcNAc(b1-4)][Neu5Ac(a2-3)Gal(b1-4)GlcNAc(b1-2)Man(a1-6)]Man(b1-4)GlcNAc(b1-4)GlcNAc
# Summary of the method: as §1
# [22] = molecular target: Neu5Ac(a2-3)Gal(b1-4)GlcNAc(b1-2)[Neu5Ac(a2-3)Gal(b1-4)GlcNAc(b1-6)]Man(a1-6)[Neu5Ac(a2-3)Gal(b1-4)GlcNAc(b1-2)Man(a1-3)][GlcNAc(b1-4)]Man(b1-4)GlcNAc(b1-4)GlcNAc
# Summary of the method: as §1
# [23] = molecular target: Neu5Ac(a2-6)Gal(b1-4)GlcNAc(b1-2)Man(a1-3)[Neu5Ac(a2-3)Gal(b1-4)GlcNAc(b1-2)Man(a1-6)]Man(b1-4)GlcNAc(b1-4)GlcNAc
# Summary of the method: as §1
# [24] = molecular target: Neu5Ac(a2-6)Gal(b1-4)GlcNAc(b1-3)Gal(b1-4)GlcNAc(b1-3)Gal(b1-4)GlcNAc(b1-2)Man(a1-3)[Neu5Ac(a2-6)Gal(b1-4)GlcNAc(b1-3)Gal(b1-4)GlcNAc(b1-3)Gal(b1-4)GlcNAc(b1-2)Man(a1-6)]GalNAc
# Summary of the method: as §1
# [25] = molecular target: Neu5Ac(a2-6)GalNAc(b1-4)GlcNAc
# Summary of the method: as §1
# [26] = molecular target: Neu5Gc(a2-8)Neu5Gc(a2-3)Gal(b1-4)GlcNAc(b1-3)Gal(b1-4)GlcNAc
# Summary of the method: as §1
Binder,glycan array binding signal (z-score) [1],glycan array binding signal (z-score) [2],glycan array binding signal (z-score) [3],glycan array binding signal (z-score) [4],glycan array binding signal (z-score) [5],glycan array binding signal (z-score) [6],glycan array binding signal (z-score) [7],glycan array binding signal (z-score) (Gal3S(b1-4)Glc),glycan array binding signal (z-score) (Gal3S6S(b1-4)GlcNAc6S),glycan array binding signal (z-score) (GalNAc(b1-3)Gal),glycan array binding signal (z-score) [8],glycan array binding signal (z-score) [9],glycan array binding signal (z-score) [10],glycan array binding signal (z-score) (Neu5Ac(a2-6)Gal(b1-4)Glc),glycan array binding signal (z-score) [11],glycan array binding signal (z-score) [12],glycan array binding signal (z-score) [13],glycan array binding signal (z-score) (Neu5Ac(b2-6)GalNAc),glycan array binding signal (z-score) [14],glycan array binding signal (z-score) [15],glycan array binding signal (z-score) (GlcNAc(b1-3)GalNAc),glycan array binding signal (z-score) [16],glycan array binding signal (z-score) (GlcNAc3Prop(b1-4)GlcNAc),glycan array binding signal (z-score) [17],glycan array binding signal (z-score) [18],glycan array binding signal (z-score) [19],glycan array binding signal (z-score) (Neu5Ac(a2-3)Gal(b1-4)Glc),glycan array binding signal (z-score) [20],glycan array binding signal (z-score) [21],glycan array binding signal (z-score) [22],glycan array binding signal (z-score) [23],glycan array binding signal (z-score) [24],glycan array binding signal (z-score) [25],glycan array binding signal (z-score) [26]
B1,-0.485,-0.072,3.99,4.9,-0.454,-0.393,3.61,0.558,4.38,-0.436,-0.044,8.82,-0.282,-0.214,-0.252,-0.493,-0.235,-0.495,–,–,–,–,–,–,–,–,–,–,–,–,–,–,–,–
B2,–,–,–,–,–,–,–,–,–,–,–,–,–,-0.303,–,–,–,–,4.12,3.97,0.798,-0.339,0.177,-0.228,-0.103,-0.392,-0.151,-0.177,-0.314,-0.33,-0.237,0.107,-0.288,-0.178
